Inconclusive results are not listed. Active and inactive are the calls of the source. Calls follow the shape of the dose curve; as a rule, active = well fitted cell-killing curve with a large enough effect; inconclusive = small, poorly fitted or top-dose-only effect, or effect the other way; inactive = no such curve, though single readings can be large or run the other way.
Key:
[1] = Quantitative High-Throughput drug screen in 47 multiple myeloma cell lines against the NCATS MIPE library collection: MM1S_ATCC cell viability assay (AID 1918980); also: nearly all actives have a fitted effect of over 45% in size
How it was run: (§1)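 ATP-based luminescence (CellTiter-Glo, 5 min RT incubation) quantified surviving cells following two days' treatment with MIPE 4.0 agents at 37 °C, 5% CO2.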

[2] = Quantitative High-Throughput drug screen in 47 multiple myeloma cell lines against the NCATS MIPE library collection: KMS34_JCRB cell viability assay (AID 1918985); also: nearly all actives have a fitted effect of over 40% in size
How it was run: as §1

[3] = Quantitative High-Throughput drug screen in 47 multiple myeloma cell lines against the NCATS MIPE library collection: OCIMY7_PLB cell viability assay (AID 1918987); also: nearly all actives have a fitted effect of over 65% in size
How it was run: as §1

[4] = Quantitative High-Throughput drug screen in 47 multiple myeloma cell lines against the NCATS MIPE library collection: OCIMY5_PLB cell viability assay (AID 1918988); also: nearly all actives have a fitted effect of over 65% in size
How it was run: as §1

[5] = Quantitative High-Throughput drug screen in 47 multiple myeloma cell lines against the NCATS MIPE library collection: OPM1_PLB cell viability assay (AID 1918989); also: nearly all actives have a fitted effect of over 40% in size
How it was run: as §1

[6] = Quantitative High-Throughput drug screen in 47 multiple myeloma cell lines against the NCATS MIPE library collection: SKMM1_PLB cell viability assay (AID 1919863); details: SKMM1 myeloma viability, CellTiter-Glo ATP, 48 h; viability: hits give low values; also: nearly all actives have a fitted effect of over 35% in size
How it was run: as §1

[7] = Quantitative High-Throughput drug screen in 47 multiple myeloma cell lines against the NCATS MIPE library collection: XG6_PLB cell viability assay (AID 1919865); also: nearly all actives have a fitted effect of over 40% in size
How it was run: as §1

[8] = Quantitative High-Throughput drug screen in 47 multiple myeloma cell lines against the NCATS MIPE library collection: XG1_PLB cell viability assay (AID 1919866); also: nearly all actives have a fitted effect of over 35% in size
How it was run: as §1

[9] = Quantitative High-Throughput drug screen in 47 multiple myeloma cell lines against the NCATS MIPE library collection: VP6_DJ cell viability assay (AID 1919867); also: nearly all actives have a fitted effect of over 40% in size
How it was run: as §1

[10] = Quantitative High-Throughput drug screen in 47 multiple myeloma cell lines against the NCATS MIPE library collection: PE2_PLB cell viability assay (AID 1919869); also: nearly all actives have a fitted effect of over 35% in size
How it was run: as §1

[11] = Quantitative High-Throughput drug screen in 47 multiple myeloma cell lines against the NCATS MIPE library collection: PCM6_Riken cell viability assay (AID 1919870); also: nearly all actives have a fitted effect of over 30% in size
How it was run: as §1

[12] = Quantitative High-Throughput drug screen in 47 multiple myeloma cell lines against the NCATS MIPE library collection: RPMI8226_ATCC cell viability assay (AID 1919871); also: nearly all actives have a fitted effect of over 30% in size
How it was run: as §1

[13] = Quantitative High-Throughput drug screen in 47 multiple myeloma cell lines against the NCATS MIPE library collection: OPM2_DSMZ cell viability assay (AID 1919872); also: nearly all actives have a fitted effect of over 30% in size
How it was run: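 Viability readout: CellTiter-Glo luminescence following 5 min room-temperature incubation with reagent. Prior exposure: 48 h, 37C, humidified 5% CO2, 500 cells per well.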

[14] = Quantitative High-Throughput drug screen in 47 multiple myeloma cell lines against the NCATS MIPE library collection: KMS28PE_JCRB cell viability assay (AID 1918983); also: nearly all actives have a fitted effect of over 35% in size
How it was run: as §1

[15] = Quantitative High-Throughput drug screen in 47 multiple myeloma cell lines against the NCATS MIPE library collection: U266_ATCC cell viability assay (AID 1919864); also: nearly all actives have a fitted effect of over 35% in size;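 as to viability (% of DMSO control): 0% = media-only wells without cells and 100% = DMSO-only wells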
How it was run: as §1

[16] = Quantitative High-Throughput drug screen in 47 multiple myeloma cell lines against the NCATS MIPE library collection: UTMC2_PLB cell viability assay (AID 1919868); details: CellTiter-Glo ATP luminescence, 48 h; viability (% of DMSO control): at 45.8 µM (top of the series); also: nearly all actives have a fitted effect of over 55% in size;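 as to viability (% of DMSO control): 100% = DMSO-only wells and 0% = media-only wells without cells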
How it was run: as §1

[17] = Quantitative High-Throughput drug screen in 47 multiple myeloma cell lines against the NCATS MIPE library collection: MM1R_ATCC cell viability assay (AID 1918981); also: nearly all actives have a fitted effect of over 35% in size
How it was run: as §1

[18] = Quantitative High-Throughput drug screen in 47 multiple myeloma cell lines against the NCATS MIPE library collection: LP1_DSMZ cell viability assay (AID 1918982); also: nearly all actives have a fitted effect of over 35% in size
How it was run: as §1

[19] = Quantitative High-Throughput drug screen in 47 multiple myeloma cell lines against the NCATS MIPE library collection: OCIMY1_PLB cell viability assay (AID 1918979); also: nearly all actives have a fitted effect of over 35% in size;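 as to viability: 100% = DMSO-only wells and 0% = cell-free media-only wells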
How it was run: as §1
Potency is read from the fitted curve at half-maximal effect.

COc1ccc(C(=O)c2c(C)n(CCN3CCOCC3)c3cc(I)ccc23)cc1
active: Potency [2] 20.9 µM | Potency [3] 5.9 µM | Potency [4] 9.35 µM | Potency [5] 18.7 µM | Potency [6] 16.6 µM | Potency [7] 10.5 µM | Potency [8] 7.43 µM | Potency [9] 6.62 µM | Potency [10] 13.2 µM | Potency [11] 11.8 µM | Potency [12] 18.7 µM | Potency [13] 26.4 µM
inactive: Potency [1]

Cc1c(C(=O)Nc2cccc(C(F)(F)F)c2)cc(-c2ccccc2)n1CCCN1CCOCC1
active: Potency [1] 20.9 µM | Potency [14] 16.6 µM | Potency [4] 16.6 µM | Potency [5] 18.7 µM | Potency [6] 26.4 µM | Potency [15] 16.6 µM | Potency [16] 5.9 µM | Potency [10] 14.8 µM | Potency [12] 14.8 µM

CC[C@H]1C=CC=CC[C@@H](C)[C@H](O)[C@@](C)(O)C(=O)[C@@H](C)[C@H](O)[C@@H](C)C(=O)[C@@H](C)[C@H](O)[C@@H](C)C=CC(=O)O[C@@H]2[C@@H](C)[C@H](CC1)O[C@]1(CC[C@H](C)[C@H](C[C@@H](C)O)O1)[C@H]2C
active: Potency [14] 20.9 µM | Potency [4] 0.0017 µM | Potency [6] 20.9 µM | Potency [15] 20.9 µM | Potency [9] 0.001 µM | Potency [16] 0.001 µM | Potency [10] 9.35 µM

O=[N+]([O-])c1ncc[nH]1
active: Potency [14] 0.105 µM | Potency [4] 29.6 µM
inactive: Potency [1] | Potency [17] | Potency [18] | Potency [15] | Potency [8] | Potency [16] | Potency [10] | Potency [12] | Potency [13]

C[C@]12CC[C@H]3[C@@H](CCC4=CC(=O)CC[C@@]43C)[C@H]1CC[C@H]2OC(=O)CCC1CCCC1
inactive: Potency [19] | Potency [14] | Potency [15] | Potency [8] | Potency [9] | Potency [11] | Potency [13]
active: Potency [4] 20.9 µM

COC1=C[C@@H]2[C@@H]3Cc4ccc(OC)c(O)c4[C@]2(CCN3C)CC1=O
active: Potency [1] 1.66 µM | Potency [4] 1.66 µM | Potency [5] 9.35 µM | Potency [15] 2.35 µM | Potency [7] 1.18 µM | Potency [8] 1.32 µM | Potency [9] 2.35 µM | Potency [16] 4.69 µM | Potency [10] 9.35 µM | Potency [11] 2.64 µM
inactive: Potency [14] | viability [6] 132% | Potency [12]

O=C(NCC1CCOCC1)c1cnc(Nc2ccc(Cl)cc2Cl)nc1C(F)(F)F
inactive: Potency [14] | Potency [2] | Potency [5] | viability [6] 104% | Potency [12] | Potency [13]
active: Potency [1] 3.32 µM | Potency [15] 8.33 µM | Potency [7] 6.62 µM | Potency [9] 6.62 µM | Potency [11] 5.9 µM

Cc1ccccc1-n1c(Cn2ncc3c(N)ncnc32)nc2cccc(C)c2c1=O
inactive: Potency [15]
active: Potency [1] 0.118 µM | Potency [17] 16.6 µM | Potency [14] 9.35 µM | Potency [4] 4.18 µM | Potency [5] 0.148 µM | Potency [6] 5.26 µM | Potency [7] 0.0418 µM | Potency [8] 0.296 µM | Potency [9] 0.166 µM | Potency [16] 0.0743 µM | Potency [11] 0.296 µM | Potency [12] 8.33 µM | Potency [13] 8.33 µM

N=c1c2c(-c3ccccc3)c(-c3ccccc3)n(Cc3ccccc3)c2ncn1C1CCC(O)CC1 (stereo not drawn)
active: Potency [1] 5.26 µM | Potency [18] 23.5 µM | Potency [14] 11.8 µM | Potency [2] 13.2 µM | Potency [3] 0.132 µM | Potency [4] 11.8 µM | Potency [5] 3.32 µM | Potency [6] 16.6 µM | Potency [15] 4.69 µM | Potency [7] 6.62 µM | Potency [9] 0.0935 µM | Potency [10] 4.69 µM | Potency [12] 14.8 µM | Potency [13] 5.9 µM

N#C[C@H](O[C@@H]1O[C@H](CO[C@@H]2O[C@H](CO)[C@H](O)[C@H](O)[C@H]2O)[C@H](O)[C@H](O)[C@H]1O)c1ccccc1
active: Potency [19] 20.9 µM | Potency [14] 23.5 µM | Potency [2] 8.33 µM | Potency [4] 20.9 µM | Potency [5] 26.4 µM | Potency [6] 20.9 µM | Potency [15] 23.5 µM | Potency [7] 18.7 µM | Potency [8] 23.5 µM | Potency [9] 18.7 µM | Potency [10] 18.7 µM | Potency [11] 18.7 µM | Potency [12] 23.5 µM

— PubChem BioAssay (NCATS)
